# An excerpt weighted towards active compounds, which were near 11% of everything screened.
# USP30 block = blocks human USP30 ubiquitin-rhodamine cleavage. purified USP30, Ub-rhodamine cleavage fluorescence. inhibition, % at 25 µM. hit rate 5.3% among 47,000. AID 1645860
# USP28 inh = blocks human USP28 ubiquitin-rhodamine cleavage; purified USP28, Ub-rhodamine cleavage fluorescence, 30 min; Q96RU2; inhibition, % at 25 µM; hit rate 3% among 47,000
# OTUD3 inh = human OTUD3 deubiquitinase inhibition | purified OTUD3, Ub-rhodamine fluorescence, 2 h | inhibition, % at 25 µM | hit rate 0.7% among 47,000 | AID 1645858
# USP17 block = human USP17-like deubiquitinase inhibition. purified USP17, Ub-rhodamine cleavage fluorescence, 3 h. A8MUK1. inhibition, % at 50 µM. hit rate 6.5% among 47,000
# An asterisk follows results filed as active; . = no result given. No stated cut-off is given here; in the data, active means inhibition above about 30%; inactive means the rest.
SMILES,USP30 block,USP28 inh,OTUD3 inh,USP17 block
Cc1ccc(NC(=O)c2cn(Cc3ccccc3)nc2-c2cccnc2)cc1,8,32*,-2,-4
Cc1cc(Cl)ccc1NC(=O)c1cc(-c2ccncc2)n[nH]1,90*,72*,28,65*
CCOC(=O)c1c(C)oc2ncnc(Nc3ccccc3OC)c12,25,15,6,13
Brc1ccc(Nc2nc(-c3ccccn3)nc3ccccc23)cc1,90*,93*,51*,52*
Cc1ccc(C(=O)Nc2cc3c4c(c2)C(C)C(=O)N4CCC3)cc1 (configuration not stated),-93,25,-23,-32
COc1cc(OC)c(NC(=O)Cn2c(=O)n(Cc3ccccc3Cl)c(=O)c3cc(OC)c(OC)cc32)cc1Cl,60*,36*,24,29
COc1ccc(-c2cc3nc([C@@H](C)NC(=O)c4ccc5c(c4)OCO5)nn3cn2)cc1,85*,64*,21,19
Cc1ccccc1OCC(=O)N1CCN(S(=O)(=O)c2ccc3c(c2)OCCCO3)CC1,38*,22,9,8
O=C(O)c1cc([N+](=O)[O-])ccc1N1CCC(Cc2ccccc2)CC1,31*,5,11,0
Cc1cccc(-c2c(NC(=O)c3ccc(Cl)cc3Cl)n(C)c3ccccc3c2=O)c1,12,9,10,14
O=[N+]([O-])c1ccc2nc3c(c(-c4ccccc4)c2c1)CNCC3,-14,-5,-11,48*
Cc1cccc(C(=O)OCC(=O)Nc2ccc(N3CCOCC3)cc2)c1O,9,4,8,32*
CCOc1ccc2[nH]c(=O)c(-c3nc4ccc(C)cn4c3NC3CCCCC3)cc2c1,-147,-23,-23,-7
O=C(NCc1ccccc1)c1nc2n(n1)-c1ccccc1S(=O)(=O)N2,34*,12,5,3
Cc1ccc(C)c(NC(=O)CSc2nnc(-c3cccnc3)o2)c1,12,11,9,17
Cc1nc(CC(=O)Nc2c(C)cccc2C)cs1,-60,-12,-6,-6
CCc1nc(-c2cccc(NC(=O)c3ccccc3F)c2)no1,3,36*,-2,6
O=C(Nc1ccc2c(c1)CCC2)C1Cc2ccccc2CN1C(=O)c1ccccc1 (configuration not stated),-27,24,5,1
COc1ccc(-n2c(N(C)C)nc3cc(C(=O)NC4CC4)sc32)cc1,-5,42*,-5,4
Cc1ccc(C(=O)N2CCN(c3cc(=O)n(C)c(=O)n3C)CC2)cc1C,14,8,8,5
COc1ccc2ccccc2c1CN1CCOCC1c1ncc(C)[nH]1 (configuration not stated),-15,-2,-5,-12
O=C1NCCCn2cc(S(=O)(=O)N3CCN(c4ccccc4F)CC3)cc21,-35,1,5,-28
COc1cccc(NC(=O)CCc2c(C)nc3c(c2C)c(=O)n(C)c(=O)n3C)c1,35*,37*,5,14
O=C(NCc1ccccn1)c1cn(-c2cccc(Cl)c2)nn1,9,-13,0,33*
Cc1ccc(CNC(=O)[C@H](C)NC(=O)N2CCn3c2nc2ccccc23)cc1,80*,47*,21,65*
SMILES,USP30 block,USP28 inh,OTUD3 inh,USP17 block
O=C(Nc1ccc(F)cc1F)c1cc(-c2ccccn2)n[nH]1,17,-7,-3,9
CC1CSc2ccc(S(=O)(=O)N3CCN(C)CC3)cc2NC1=O (configuration not stated),-1,-7,0,-3
COc1ccc(S(=O)(=O)N2CCc3ccccc32)cc1C(=O)Nc1ccc2[nH]c(=O)[nH]c2c1,87*,37*,-4,27
CC(OC(=O)c1ccc2ncsc2c1)C(=O)Nc1ccc2c(c1)OCO2 (configuration not stated),4,-4,0,0
COCCNc1nc2c(-c3cccc(C(F)(F)F)c3)nnn2c2ccccc12,32*,11,13,13
COc1ccc(NC(=O)c2cnc(NCc3ccccc3F)nc2C)c(OC)c1,-10,-7,0,2
COc1ccc(CCN2COc3c(cc(Cl)c4cccnc34)C2)cc1OC,49*,30,10,93*
Cc1ccc2nc(CNC(=O)c3ccccc3-c3nc(-c4ccc(F)cc4)no3)[nH]c2c1,-20,17,7,78*
CCn1cnc2c(-c3ccccc3)cn(CC(=O)Nc3ccc4c(c3)OCO4)c2c1=O,-222,-122,-20,17
O=C(COC(=O)C1(c2ccccc2F)CCCC1)Nc1ccc2c(c1)OCO2,37*,21,20,41*
COc1ccc(S(=O)(=O)N2CCCCC2)cc1NC(=O)c1ccc(OCC2CCCO2)cc1 (configuration not stated),47*,11,5,20
O=C(Cn1ncc2c(N3CCCC3)ncnc21)Nc1ccc(F)cc1,2,10,5,7
O=C(COC(=O)C(Cc1c[nH]c2ccccc12)NC(=O)c1ccccc1Cl)c1ccc([N+](=O)[O-])cc1 (configuration not stated),38*,13,0,17
CCOc1cccc(-c2noc(-c3nn(-c4ccccc4)ccc3=O)n2)c1,93*,70*,40*,52*
COc1ccc(-n2nnc(C(=O)NCc3ccc(F)cc3F)n2)cc1,-2,16,9,-3
Cc1ccc(NS(=O)(=O)c2ccc3nncn3c2)cc1,21,5,11,21
CC(NC(=O)c1ccccc1)c1nc2ccccc2n1CC(=O)NC1CCCCC1 (configuration not stated),39*,8,9,39*
CCOC(=O)c1[nH]c2c(c1Cc1ccccc1OC)C(=O)CC(C)(C)C2,.,.,0,37*
CCc1ccc(C(CC(=O)Nc2ccc3c(c2)OCO3)NC(=O)C(F)(F)F)cc1 (configuration not stated),16,11,18,19
Cc1ccc2[nH]c3c(=O)n(CCN4CCCC4)cnc3c2c1,5,13,11,5
CCN(CC)C(=O)C1Cn2ccnc2C2(CCN(C(=O)c3ccccc3)CC2)O1 (configuration not stated),6,1,8,-27
O=C(Nc1ccc2c(c1)OCO2)C1CCN(Cc2nc3ccccc3s2)CC1,-6,70*,10,5
Cc1cccc(CN2CC[C@H]3COC(=O)N[C@@H]3C2)c1,8,9,10,18
Cc1cc(-c2noc(-c3ccoc3C)n2)c2ccccc2n1,-93,2,-2,4
O=C(NCc1ccc2c(c1)OCO2)c1cccc(-c2cnc(N3CCCC3)nc2)c1,43*,14,14,30*
COc1ccc(-c2cc3n(n2)CCCN(C(=O)c2ccccn2)C3)cc1OC,0,-2,-2,-6
